The panel holds about 79,000 compounds, 15% with a hit somewhere; the sample as a whole holds those more often. Unmarked numbers belong to inactive results. Cut-off read from the data, not from the text of the source: active = growth inhibition above about 70%; inactive = the rest.
Experiment: NCI Yeast Anticancer Drug Screen. Data for the sgs1 mgt1 strain (AID 161);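 note: 0% = growth of cultures given vehicle only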
Details: S. cerevisiae sgs1 mgt1 strain, at 50.0 µM, active compounds read high
Outline: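 This yeast growth screen uses a strain with defined DNA-repair lesions; compound-treated growth is compared with vehicle-treated growth.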

| SMILES | growth inhibition |
| --- | --- |
| CC1=C(CCC(C)CO)OC2CC3C4CCC5CC(O)CCC5(C)C4CCC3(C)C12 (stereo unspecified) | -24.7% |
| COC(=O)c1nc(N)nc(C(=O)OC)c1C(=O)c1ccc(Cl)c(Cl)c1 | -18.5% |
| CNC(=O)OCc1c(COC(=O)NC)c(-c2ccccc2)n(-c2ccccc2)c1C | 44.8% |
| C=C(C)COC(=O)COc1ccc(Cl)cc1 | -3.5% |
| CCCNC(=S)/N=C\c1c(O)c2ccccc2oc1=O | -35% |
| CCOC(=O)/C(C)=C1\N=C(c2ccccc2)OC(=NC2CCCCC2)N1C1CCCCC1 | 0.3% |
| CCOC(=O)/C(C)=C(/C)Nc1ccccc1 | -1.25% |
| O=C(CNC(=O)c1ccccc1)Nc1ccc([N+](=O)[O-])cc1 | -1.5% |
| Nc1ccc(Nc2c3ccccc3nc3ccccc23)cc1 | 23.4% |
| CC(C)(N=NC(C)(C)C(=O)NCCO)C(=O)NCCO | 0.85% |
| CC(=O)c1ccc2ccccc2c1 | 4.3% |
| Cc1ccc(CSCc2c(CSCc3ccc(C)cc3)c(CSCc3ccc(C)cc3)c(CSCc3ccc(C)cc3)c(CSCc3ccc(C)cc3)c2CSCc2ccc(C)cc2)cc1 | 5.8% |
| O=C(NO)Oc1cccc2ccccc12 | 0.25% |
| O=C1/C(=C/c2ccccc2)N=C2Sc3c(nc[nH]c3=O)N12 | -12.4% |
| O=c1c(O)c(-c2ccccc2)oc2c(CP(=O)(O)O)cccc12 | -17.3% |
| O=C(O)CCC(=O)Nc1ccccc1C(=O)O | -8.15% |
